Source: PubChem BioAssay (Sanford-Burnham Center for Chemical Genomics)
tim10-1 inh: tim10-1 yeast growth inhibition; S. cerevisiae tim10-1 ts strain growth, BacTiter-Glo, 24 h; inhibition, % at 20 µM; hit rate 2.2% among 330,000;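 active means inhibition of at least 40%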;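 further: mutant grown at 25 °C; 0% = DMSO wells with yeast and 100% = wells holding no yeast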
TIM10 inh: inhibits growth of TIM10 yeast strain. S. cerevisiae TIM10 strain growth, BacTiter-Glo luminescence, 24 h. inhibition, % at 10 µM. hit rate 1.4% among 330,000;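 active means inhibition of 40% or more at the single tested concentration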;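 further: wild-type TIM10 isogenic control strain grown at permissive 25 °C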
MPTP inh: blocks calcium-induced mitochondrial swelling | AID 602449 | inhibition, % at 10 µM | isolated mouse mitochondria, Ca2+ swelling absorbance, 30 min | hit rate 1.4% among 360,000;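 active means inhibition of 50% or more, scaled per plate between neutral and stimulator controls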;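 further: 0% = DMSO wells given calcium and 100% = 1 mM EGTA wells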
Mdm2-MdmX inh: disrupts the human Mdm2-MdmX interaction; SaOS-2 split-luciferase Mdm2/MdmX complementation, luminescence; hit rate 3% among 330,000; inhibition, % at 8 µM; O15151+Q00987;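 active means inhibition of at least 50% at 8 µM in the primary screen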
tim23-1 inh: inhibits growth of tim23-1 mutant yeast; S. cerevisiae tim23-1 growth, BacTiter-Glo luminescence, 24 h; inhibition, % at 20 µM; hit rate 1.3% among 330,000; AID 463212;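 active means growth inhibition of the mutant yeast at or above 50%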;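 further: temperature-sensitive mutant grown at 25 °C; plate controls were DMSO-treated mutant yeast for no effect and medium wells lacking yeast for full effect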
tim10 confirm: confirmation of TIM10 yeast growth inhibitors; shares compounds with TIM10 inh; S. cerevisiae tim10 strain growth, BacTiter-Glo luminescence, 24 h; inhibition, % at 10 µM; hit rate 63% among 4,600;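 active means inhibition of yeast growth at or above a set limit in either of two replicates at 10 µM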;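 further: this counterscreen used the strain with wild-type TIM10; 0% = yeast with DMSO and 100% = medium wells lacking yeast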
* marks the source's active call; other numbers are inactive results; x = not tested or not shown. The list is not random: actives were taken first. Their share in the collection is about 6.3%.

SMILES	tim10-1 inh	TIM10 inh	MPTP inh	Mdm2-MdmX inh	tim23-1 inh	tim10 confirm
COCC(=O)/C=C1\Sc2ccccc2N1C	10	9	1	-4	12	x
O=[N+]([O-])c1ccc(N/N=C2\CC3CC=CC23)cc1 (stereo unspecified)	8	10	-1	-42	24	x
COC(=O)CNC(=O)CSc1nc2sc(-c3ccccc3)cc2c(=O)n1-c1ccccc1	29	45*	1	-2	26	38*
O=C(Nc1ccc2oc(-c3ccncc3)nc2c1)c1ccccc1	1	45*	1	-13	9	-3
Cc1nn(-c2ccccc2)c2nc(-c3ccncc3)cc(C(=O)NCc3ccco3)c12	17	4	0	38	-44	x
Cc1ccc(NC(=O)C(c2ccc(Cl)cc2)N2CCCCC2)cc1 (stereo unspecified)	x	x	8	x	x	x
CC(C)C[C@H]1CN(CCCC[C@H]2CNC(=O)C(=O)N2CCc2ccc(O)cc2)C(=O)C(=O)N1CCc1ccc(O)cc1	x	x	0	x	x	x
Cc1ccc(C2C3=C(CCCC3=O)N=C3c4ccccc4C(=O)C32)cc1 (stereo unspecified)	26	8	11	27	7	x
O=c1cc(-c2ccccc2)[nH]c2ccc(F)cc12	x	x	-2	x	x	x
Cc1cc2oc(=O)cc(CN3CCN(C/C=C/c4ccccc4)CC3)c2cc1O	21	10	-2	42	15	x
CC1=C(C(=O)N(C)C)CC(CC(=O)NCC2CCCCC2)C(=O)N1Cc1ccc(F)cc1 (stereo unspecified)	x	x	0	x	x	x
Cc1ccc(C)c(-n2[nH]c3c4c(ccc3c2=O)C(=O)c2ccccc2C4=O)c1	26	53*	13	14	46	73*
O=C(Nc1c(-c2ccc(Cl)cc2)[nH][nH]c1=O)c1ccc(Br)cc1	x	x	1	x	x	x
O=C(Nc1cccc(F)c1)c1ccc2c(c1)OCO2	19	50*	-4	-57	42	6
CCCOc1ccc(C2=NNC(c3cccs3)=Nc3ccc(OC)cc32)cc1	22	52*	2	37	40	39*
CC(C)(C)c1ccc(OCC(=O)NNC(=S)NC(=O)c2ccccc2[N+](=O)[O-])c(Br)c1	36	49*	35	18	45	44*
c1ccc(-c2csc(Nc3cccnc3)n2)cc1	27	42*	0	-84	27	20
Cc1ccc(C(=O)NCc2ccc3c(c2)OCO3)c(C)c1	-4	67*	0	14	4	8
CNc1cncc(-c2ccc(C)cc2)n1	x	x	-2	x	x	x
CCOc1ccc(N/C(SCc2cccc([N+](=O)[O-])c2)=C(/C#N)C(N)=O)cc1	39	46*	2	-1	38	41*
C/C(=N\NC(=S)NC1CCCCC1)c1ccc(O)cc1	32	49*	0	-3	40	42*
CC(C)(C)C(=O)O/N=C1/C(=O)N(c2ccccc2)c2ccccc21	27	52*	2	27	25	61*
CC1(c2nc3ccccc3[nH]2)CCCC2=Nc3ccccc3CN21 (stereo unspecified)	x	x	0	x	x	x
C/C(=N\NC(=S)NC(C)C)c1cccc([N+](=O)[O-])c1	34	42*	0	-7	37	6
O=C(Nc1cccc(S(=O)(=O)N2CCCCC2)c1)c1ccc([N+](=O)[O-])o1	-43	46*	9	30	-109	27
SMILES	tim10-1 inh	TIM10 inh	MPTP inh	Mdm2-MdmX inh	tim23-1 inh	tim10 confirm
COC(=O)/C=C1\OCc2cc(OC)c(OC)cc21	x	x	1	x	x	x
CC(C)c1ccc2c(c1)CCC1C(C)(CN)CCCC21C (stereo unspecified)	x	x	5	x	x	x
C=CCn1c(SCc2ccc3nonc3c2)nnc1-c1cccs1	38	48*	2	-16	26	26*
CN1/C(=C/C(=O)c2cccs2)Sc2ccccc21	22	73*	4	-116	42	61*
COc1cc(CC2C(=O)OCC2C(=O)c2ccc3c(c2)OCO3)cc(OC)c1OC (stereo unspecified)	x	x	2	x	x	x
COCC(=O)N1CCC(c2nc3ccccc3[nH]2)CC1	x	x	0	x	x	x
COc1ccc(-c2nn(-c3ccccc3)cc2/C=N/NC(=S)NC(C)C)cc1OC	36	48*	2	32	43	49*
CCC(Cc1ccccc1)n1c(=S)[nH]c2ccccc2c1=O (stereo unspecified)	34	50*	4	-21	24	38*
CC(C)(C)C1CCC(=NNC(=S)Nc2cccnc2)CC1 (stereo unspecified)	39	44*	0	-10	48	35*
COc1ccc(C(=O)NNC(=S)NC(=O)c2ccc(Cl)cc2)cc1	18	42*	x	42	31	7
CC1=C(C(=O)N2CCOCC2)CC(CC(=O)NCCCN(C)C)C(=O)N1Cc1ccc(F)cc1 (stereo unspecified)	x	x	0	x	x	x
O=C(Nc1ccc(S(=O)(=O)N2CCc3ccccc32)cc1)c1ccc2c(c1)OCO2	33	44*	2	10	27	47*
Cc1ccc(OCc2cc(C(=O)N3CCCC3)no2)cn1	15	27	1	-23	30	x
Fc1cccc(Nc2c3c(nc4ccccc24)CCC3)c1	20	3	6	30	7	x
Cc1cc2nc(/C=C/c3cccnc3)[nH]c2cc1C	-4	51*	0	-13	38	69*
NS(=O)(=O)c1ccc(CCNC(=O)NC23CC4CC(CC(C4)C2)C3)cc1	-15	9	-2	-16	5	x
COc1ccc(NS(=O)(=O)c2cc(NC(=O)c3ccncc3)ccc2N2CCOCC2)cc1	11	-6	1	6	7	x
CCOC(=O)C1=C(C)NC(=S)N(C(C)=O)C1c1ccc(Cl)cc1 (stereo unspecified)	25	42*	6	34	47	42*
NNC(=O)c1ccc(N2CCc3ccccc32)c([N+](=O)[O-])c1	-22	16	-1	-16	12	x
S=C(c1cn(CCOc2ccccc2)c2ccccc12)N1CCCC1	29	50*	1	16	28	32*
O=C(/C=C/c1ccc(Cl)cc1)NC(=S)Nc1ccccc1C(=O)O	34	43*	3	-14	41	32*
CCc1c(C)nc2c(Br)cccc2c1SCCC#N	34	17	4	6	21	x
COc1ccc(C(=O)NC(Nc2ccccc2)C(Cl)(Cl)Cl)cc1 (stereo unspecified)	28	50*	28	24	13	32*
Cc1ccccc1Oc1nc2c(C)cccn2c(=O)c1/C=C(\C#N)C(=O)NC1CCS(=O)(=O)C1 (stereo unspecified)	18	41*	0	43	17	16
CCCNC(=O)c1ccc(CN2CCc3ccccc3C2)cc1	0	-18	-3	0	8	x
CCOc1ccc(C(=O)Nc2ccc(N3CCN(C(C)=O)CC3)cc2)cc1[N+](=O)[O-]	10	12	3	-5	17	x
CC1CCCC(NC(=O)CSc2nnc(-c3cccnc3)n2N)C1C (stereo unspecified)	-6	-1	-1	23	-1	x
